PubChem BioAssay (NCI)
The panel holds about 79,000 compounds, 15% with a hit somewhere; the sample as a whole holds those more often. A number with no mark means an inactive call. The source made the active and inactive calls. No stated cut-off is given here; in the data, active means growth inhibition above about 70%; inactive means the rest. Where a SMILES comes first, the peptide text is derived from it. The star is where a group is joined. Trt = c1ccc(C(c2ccccc2)(c2ccccc2)*)cc1; Cbz = O=C(OCc1ccccc1)*

Assay: NCI Yeast Anticancer Drug Screen. Data for the rad50 strain (AID 155);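 further: 0% = growth of vehicle-only cultures of the same strain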
Details: S. cerevisiae rad50 strain growth inhibition; at 50.0 µM; hits give high values
Summary of the method: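 Inhibition values express reduced yeast growth in compound-treated cultures relative to vehicle-treated controls.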
`CC1CCN(CCC(=O)c2cccc(O)c2)CC1` gave a growth inhibition of 48.5%.
For `CCC(c1ccc(O)c(C2CCCCC2)c1)C(CC)c1ccc(OC(=O)c2ccccc2)c(C2CCCCC2)c1` (stereo not given), the growth inhibition was -16.8%.
Work on `CC(=O)c1csc2c1C(=O)c1scc(C(C)=O)c1C2=O` yielded a growth inhibition of 48.5%.
With `O=C1C2=Cc3ccccc3CCN2c2ccccc21` the growth inhibition was 88.3% (active).
In the case of `Cc1cc(I)cc(I)c1O`, the growth inhibition was 75.5% (active).
`NCCCSc1ccc(Br)cc1` gave a growth inhibition of 9.6%.
In the case of `O=C1OC2(Cc3ccccc31)c1ccccc1-c1ccccc12`, the growth inhibition was 20.8%.
With `Cc1occc1C(=S)Nc1ccc(Cl)c(C(=O)OCC2CC2)c1` the growth inhibition was 84.8% (active).
For `c1cc(C2=NCCN2)ccc1Nc1ccc(-c2cc3ccc(C4=NCCN4)cc3[nH]2)cc1`, the growth inhibition was 58.1%.
For `Cc1ccc(C)c(NC(=O)CC2SC(=Nc3ccccc3Cl)NC2=O)c1` (stereo not given), the growth inhibition was 79% (active).
With `Cc1ccccc1[P+](C)(c1ccccc1C)c1ccccc1C` the growth inhibition was 81% (active).
In the case of `Oc1ccc(CNCc2ccccc2)c2cccnc12`, the growth inhibition was 98.4% (active).
In the case of `COC(=O)c1ccc(OC)cc1`, the growth inhibition was 49.9%.
In the case of `OCC(CO)C1c2cccc3ccc4cccc1c4c23`, the growth inhibition was 64.5%.
With `CCC(CCCN(CC)CCc1ccccc1)OC(=O)c1cc(OC)c(OC)c(OC)c1` (stereo not given) the growth inhibition was 22.4%.
With `O=[N+]([O-])c1ccc(-[n+]2ccc3ccccc3c2)c([N+](=O)[O-])c1` the growth inhibition was 72.4% (active).
For `CN(C)CCC1(C2=CCCC2)CC/C(=C\c2ccccc2Cl)C1=O` (stereo not given), the growth inhibition was 69.3%.
In the case of `CCOC(=O)CCC(NC(=O)c1ccc(NC(OC)c2nc3cc(C(F)(F)F)ccc3nc2-c2ccccc2)cc1)C(=O)OCC` (stereo not given), the growth inhibition was 92.8% (active).
For `CCCCCCN(CCCCCC)CC(O)c1cc(-c2ccccc2)nc2c(O)cccc12` (stereo not given), the growth inhibition was 23.7%.
With `O=C1C=CC(=O)N1C1c2ccccc2-c2ccccc21` the growth inhibition was 99.5% (active).
`CC(=O)c1ccc(OCc2ccccc2)cc1` showed a growth inhibition of -2.25%.
With `O=C(Oc1cccc2cccnc12)c1ccccc1` the growth inhibition was 96.4% (active).
Work on `C=C(Cl)C(=NC(C)(C)C)Nc1ccccc1C` yielded a growth inhibition of 69.3%.
With `COC(=O)C(CSC(c1ccccc1)(c1ccccc1)c1ccccc1)NC(=O)C(CC(N)=O)NC(=O)OCc1ccccc1` (stereo not drawn) (Cbz-Asn-Cys(Trt)-OMe; configuration not given here) the growth inhibition was 73.5% (active).
`ClCc1nnc2n1-c1ccc(Cl)cc1SC2` showed a growth inhibition of 12.4%.

Assay: NCI Yeast Anticancer Drug Screen. Data for the mec2-1 strain (AID 157)
Details: S. cerevisiae mec2-1 strain, at 5.0 µM (retest, dose inferred, filed as 0.5), hits give high values
Summary of the method: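 Strain: mec2-1 (DNA repair/cell cycle alteration). Compound exposure, then growth measured; inhibition expressed relative to vehicle.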
For `CC(=O)O[C@H]1CC[C@]2(C)C3=CC[C@]4(C)[C@@H](C(C)=O)CC[C@H]4[C@@]34C=C[C@]2(C1)C1C(=O)OC(=O)C14` (stereo not given in full), the growth inhibition was 2%.
Compound `Cc1cc(O)c2c(c1)C(=O)c1c(c(O)cc(O)c1-c1c(O)cc(O)c3c1C(=O)c1cc(C)cc(O)c1C3=O)C2=O` has a growth inhibition of 29%.
In the case of `NC(=O)/C(=N\NC(=O)c1cc2ccccc2cc1O)C1C(=O)N(c2ccccc2)N=C1N` (stereo not given), the growth inhibition was 6%.
`CCNC(=S)NNC(=S)NNc1ccccc1` gave a growth inhibition of 63%.
With `OCC(O)C(O)C(O)C(O)C(O)C(/C=N/Nc1ccccc1)=N/Nc1ccccc1` (stereo not given) the growth inhibition was -2%.
With `O=C(CN(Cc1ccccc1)Cc1ccccc1)c1ccccc1` the growth inhibition was 1%.
`COC(=O)C1CCC(c2ccccc2)CC1C(=O)OC` (stereo not given) gave a growth inhibition of 0%.
Work on `COc1ccc2c(c1)C(=O)C(Br)CC2` (stereo not given) yielded a growth inhibition of 12%.
With `O=C1c2ccccc2C(=O)c2sc(Nc3ccc(Cl)cc3)nc21` the growth inhibition was 84% (active).
`O=Nc1c(-c2cccc([N+](=O)[O-])c2)nc2cnccn12` showed a growth inhibition of 24%.
Work on `CC/C(=N\NS(=O)(=O)c1ccc(C)cc1)c1cccc(OC)c1` yielded a growth inhibition of 12%.
Work on `NNC(=S)NN/C=C(\C=Nc1ccccc1)[N+](=O)[O-]` yielded a growth inhibition of -29%.
In the case of `CC(C)(C)c1ccc(CN2CCN(C(c3ccccc3)c3ccc(Cl)cc3)CC2)cc1` (stereo not given), the growth inhibition was 5%.
Work on `O=C1OCc2cccc3cccc1c23` yielded a growth inhibition of 9%.
`CC(C)CC(NC(=O)COc1c(Cl)cc(Cl)c(Cl)c1Cl)C(=O)O` (stereo not given) gave a growth inhibition of -1%.
`CC1CCN(CCC(=O)c2cccc(O)c2)CC1` gave a growth inhibition of -5%.
With `CCC(c1ccc(O)c(C2CCCCC2)c1)C(CC)c1ccc(OC(=O)c2ccccc2)c(C2CCCCC2)c1` (stereo not given) the growth inhibition was -21%.
With `CC(=O)c1csc2c1C(=O)c1scc(C(C)=O)c1C2=O` the growth inhibition was 27%.
Work on `O=C1C2=Cc3ccccc3CCN2c2ccccc21` yielded a growth inhibition of -6%.
In the case of `Cc1cc(I)cc(I)c1O`, the growth inhibition was 2%.
With `NCCCSc1ccc(Br)cc1` the growth inhibition was -4%.
Work on `O=C1OC2(Cc3ccccc31)c1ccccc1-c1ccccc12` yielded a growth inhibition of -4%.
For `Cc1occc1C(=S)Nc1ccc(Cl)c(C(=O)OCC2CC2)c1`, the growth inhibition was -21%.
In the case of `c1cc(C2=NCCN2)ccc1Nc1ccc(-c2cc3ccc(C4=NCCN4)cc3[nH]2)cc1`, the growth inhibition was 99% (active).
With `Cc1ccc(C)c(NC(=O)CC2SC(=Nc3ccccc3Cl)NC2=O)c1` (stereo not given) the growth inhibition was 24%.
Compound `Cc1ccccc1[P+](C)(c1ccccc1C)c1ccccc1C` has a growth inhibition of 18%.
`Oc1ccc(CNCc2ccccc2)c2cccnc12` gave a growth inhibition of 4%.
For `COC(=O)c1ccc(OC)cc1`, the growth inhibition was 3%.
With `OCC(CO)C1c2cccc3ccc4cccc1c4c23` the growth inhibition was -3%.
Work on `CCC(CCCN(CC)CCc1ccccc1)OC(=O)c1cc(OC)c(OC)c(OC)c1` (stereo not given) yielded a growth inhibition of -10%.
Work on `O=[N+]([O-])c1ccc(-[n+]2ccc3ccccc3c2)c([N+](=O)[O-])c1` yielded a growth inhibition of 8%.
Compound `CN(C)CCC1(C2=CCCC2)CC/C(=C\c2ccccc2Cl)C1=O` (stereo not given) has a growth inhibition of -18%.
In the case of `CCOC(=O)CCC(NC(=O)c1ccc(NC(OC)c2nc3cc(C(F)(F)F)ccc3nc2-c2ccccc2)cc1)C(=O)OCC` (stereo not given), the growth inhibition was 78% (active).
Compound `CCCCCCN(CCCCCC)CC(O)c1cc(-c2ccccc2)nc2c(O)cccc12` (stereo not given) has a growth inhibition of 7%.
For `O=C1C=CC(=O)N1C1c2ccccc2-c2ccccc21`, the growth inhibition was 100% (active).
For `CC(=O)c1ccc(OCc2ccccc2)cc1`, the growth inhibition was 1%.
`O=C(Oc1cccc2cccnc12)c1ccccc1` gave a growth inhibition of -22%.
For `C=C(Cl)C(=NC(C)(C)C)Nc1ccccc1C`, the growth inhibition was 20%.
For `COC(=O)C(CSC(c1ccccc1)(c1ccccc1)c1ccccc1)NC(=O)C(CC(N)=O)NC(=O)OCc1ccccc1` (stereo not drawn) (Cbz-Asn-Cys(Trt)-OMe; configuration not given here), the growth inhibition was 13%.
`ClCc1nnc2n1-c1ccc(Cl)cc1SC2` gave a growth inhibition of 0%.
